The values that follow come from PubChem BioAssay AID624170 (National Center for Advancing Translational Sciences (NCATS), 2012).

Each structure is given as a SMILES string. The whole screen tested about 410,000 compounds, of which about 850 (0.21%) were called active. Roughly 2% stayed inconclusive and do not appear here. The entries come from a sample that favours actives as a whole. Unmarked numbers belong to inactive results. Calls come from the whole dose curve; as a rule, active = well fitted inhibition curve with a large enough effect; inconclusive = small, poorly fitted or top-dose-only effect, or another doubt; inactive = no such curve, though single readings can be large or run the other way. Square brackets hold non-standard residues; d marks the D form. Side chains are listed from the residue outwards. Peptide text beside a SMILES is read from it. * marks the point of attachment. X1 = CCC(C)C(N)C1=NC(C(=O)*)CS1; Orn = NCCC[CH](N)C(=O)O
% is set by controls: 0 for no effect and ±100 for the full control effect; potency is the fitted concentration of half-maximal effect.

Sequence of Glutaminase kidney isoform, mitochondrial (Homo sapiens) (O94925 whole entry, looked up, canonical isoform): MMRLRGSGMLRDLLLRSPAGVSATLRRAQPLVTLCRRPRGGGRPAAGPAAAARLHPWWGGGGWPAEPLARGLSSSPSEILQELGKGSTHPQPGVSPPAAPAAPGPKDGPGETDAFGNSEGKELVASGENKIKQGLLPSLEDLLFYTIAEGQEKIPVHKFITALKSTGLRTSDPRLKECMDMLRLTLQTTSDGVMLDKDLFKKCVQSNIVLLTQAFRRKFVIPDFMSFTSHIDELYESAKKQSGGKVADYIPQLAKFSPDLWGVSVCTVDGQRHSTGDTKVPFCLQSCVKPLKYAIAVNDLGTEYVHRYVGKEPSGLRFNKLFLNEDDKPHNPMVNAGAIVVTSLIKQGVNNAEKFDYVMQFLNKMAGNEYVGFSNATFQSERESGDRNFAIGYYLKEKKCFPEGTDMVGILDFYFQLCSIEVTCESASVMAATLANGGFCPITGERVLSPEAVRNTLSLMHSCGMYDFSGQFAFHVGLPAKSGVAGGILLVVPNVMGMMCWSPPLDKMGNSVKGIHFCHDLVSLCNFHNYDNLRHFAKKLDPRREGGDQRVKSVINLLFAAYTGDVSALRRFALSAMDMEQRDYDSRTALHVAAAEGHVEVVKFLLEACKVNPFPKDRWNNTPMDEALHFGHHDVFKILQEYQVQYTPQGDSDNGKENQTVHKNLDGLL

The target in the assay is Glutaminase kidney isoform, mitochondrial (Homo sapiens) (UniProt O94925). As to the kind of experiment: qHTS for Inhibitors of Glutaminase (GLS). Particulars: GLS enzymatic activity, qHTS titration; series mostly up to 45.5 µM; activity change, negative = inhibition: at the top concentration. From the text:
Glutaminase (GLS) catalyzes the hydrolysis of glutamine into glutamate and ammonia. It plays a critical role in glutaminolysis, which is an important energy source for proliferating cells. It was shown that c-Myc, an oncogenic transcription factor known to regulate microRNAs and to stimulate cell proliferation, increases glutamine metabolism by stimulating the expression of GLS via direct suppression of miR23a and miR23b.
GLS is also thought to play a pathogenic role on HAD using a human HIV-1 infected macrophage system. […] GLS inhibition limits glutamate release and provides neuroprotection against HIV-1 infected macrophages.
The overall goal of this project is to identify small molecule inhibitors of GLS through quantitative high throughput screening (qHTS) of the MLSMR. A validated potent and selective inhibitor can be used as a tool molecule to further study the pharmacology of its target as well as explore its potential therapeutic application in cancer and inflammatory neurological disorders, such as HIV1-associated dementia (HAD) and multiple sclerosis.
NIH Chemical Genomics Center [NCGC]
NIH Molecular Libraries Probe Centers Network [MLPCN]
Assay Submitter (PI): Barbara S. Slusher, Johns Hopkins University
Three 3 uL of hKGA is dispensed into black well 1536-well plates in 45 mM KH2PO4 (pH 8.2), 0.02% Tween-20. Then 23 nL of compounds are added through pin tool transfer. To this, 1 uL of 1mM L-Glutamine and 1 uL of a solution of L-Glutamateoxidase, HRP, Amplex red are added. Plate is centrifuged for 25 sec before an initial fluorescence read is obtained on the ViewLux, after 30 min of RT incubation, the final read is taken on the ViewLux.
For orientation: qHTS replaces the single test concentration by a dilution series.
In the case of `Cc1ccc(-c2ncc(Cl)cc2-c2ccc(S(C)(=O)=O)cc2)cn1`, the Potency entry is “inactive”.

On to `COc1ccc2c(c1)C(=O)Nc1cc(Cl)ccc1N2`, for which the Potency was 12.6 µM (active). For the compound `CC(C)CCN(C(=O)Nc1ccc(Cl)c(Cl)c1)C(C)c1cccs1` (centres undefined), the “activity change, negative = inhibition” value was 6.32%. Consider `CCCCCCCCCCCCCCCCO`, for which the “activity change, negative = inhibition” value is -4.88%.

Consider `COc1ccnc(C[S@@](=O)[C@@H]2Nc3ccc(OC(F)F)cc3N2)c1OC`, for which the “activity change, negative = inhibition” value was 1.84%. Regarding `CO[C@H]1C[C@@H](O[C@@H]2[C@@H](C)O[C@@H](O[C@@H]3/C(C)=C/CC4C[C@@H](C[C@]5(C=C[C@@H](C)[C@H](C6CCCCC6)O5)O4)OC(=O)[C@@H]4C=C(C)[C@@H](O)[C@H]5OC/C(=C\C=C\[C@@H]3C)[C@]54O)C[C@H]2OC)O[C@@H](C)[C@@H]1O`, the “activity change, negative = inhibition” value is -20%. As to `O=C(Nc1cccc(Cl)c1)c1csnn1`, the “activity change, negative = inhibition” value was -8.09%.

Turning to `Cc1ccnc(-n2sc3ccccc3c2=O)n1`, the Potency is 10 µM (active). Regarding `COc1cc(NC(=O)c2nn(-c3ccc(C)cc3)c(=O)c3c2c2ccccc2n3C)cc(OC)c1OC`, the “activity change, negative = inhibition” value was -5.7%.

Consider `COc1ccc2c(C)c(CCC(=O)NCc3ccc(OC)c(OC)c3)c(=O)oc2c1`, for which the “activity change, negative = inhibition” value was -10.3%. Take `CN(C(=O)COC(=O)c1cc(-c2ccco2)nc2ccccc12)C1CCS(=O)(=O)C1` (centres undefined): the Potency was 10 µM (active). Turning to `C=CCn1c(Cn2nnc3ccccc32)nnc1SCC(=O)N/N=C/c1cc(Br)cc(OC)c1O`, the “activity change, negative = inhibition” value is 28.5%. On to `CCC(CCC(C)C1CCC2C3CC=C4CC(O)CC[C@@]4(C)C3CC[C@@]12C)C(C)C` (some centres undefined), for which the “activity change, negative = inhibition” value was 0.242%. In the case of `Cc1cc(NC(=O)c2cccc(Cl)c2)ccc1-c1cc2ccccc2oc1=O`, the “activity change, negative = inhibition” value is -8.99%. On to `Cc1nc2nc(SCC(=O)NC3CCC(C)CC3)nn2c(C)c1Cc1ccccc1Cl` (centres undefined), for which the “activity change, negative = inhibition” value was -5.16%. `CC1(C)OC2CO[C@]3(COS(N)(=O)=O)OC(C)(C)OC3C2O1` (some centres undefined): the “activity change, negative = inhibition” value is 0.642%. On to `CCCC(=O)O[C@]1(C(=O)COC(=O)CC)CC[C@@H]2[C@@H]3CCC4=CC(=O)CC[C@]4(C)[C@H]3[C@@H](O)C[C@@]21C`, for which the “activity change, negative = inhibition” value is -15.3%. Take `Cn1cnc2c1c(=O)n(Cc1c(Cl)cccc1Cl)c(=O)n2C`: the Potency was 20 µM (active). As to `CC(=O)Oc1ccccc1C(=O)Nc1ncc([N+](=O)[O-])s1`, the “activity change, negative = inhibition” value was -1.98%. With `COc1cc(OC)c(S(=O)(=O)Nc2ccccc2C(=O)O)cc1S(=O)(=O)Nc1ccccc1C(=O)O`, the Potency is 5.62 µM (active). For the compound `C[C@]12CC[C@@H]3c4ccc(O)cc4C[C@@H](CCCCCCCCCS(=O)CCCC(F)(F)C(F)(F)F)C3[C@@H]1CC[C@@H]2O` (some centres undefined), the “activity change, negative = inhibition” value was 1.78%. On to `CCCN(CC)[C@@H](CC)C(=O)Nc1c(C)cccc1C`, for which the “activity change, negative = inhibition” value was 3.2%.

For the compound `C/C=C/C=N/NC(=O)c1ccncc1`, the “activity change, negative = inhibition” value is -0.188%.

As to `NNc1nnc(NN)c2ccccc12`, the “activity change, negative = inhibition” value is 18.4%. As for `CCC(C)C(N)C1=NC(C(=O)NC(CC(C)C)C(=O)NC(CCC(=O)O)C(=O)NC(C(=O)NCCCCC2NC(=O)C(CC(N)=O)NC(=O)C(CC(=O)O)NC(=O)C(Cc3cnc[nH]3)NC(=O)C(Cc3ccccc3)NC(=O)C(C(C)CC)NC(=O)C(CCCN)NC2=O)C(C)CC)CS1` (stereo not drawn) (cyclo(DNK([Ile-Glu-Leu-X1])[Orn]IFH); configuration not given here), the “activity change, negative = inhibition” value is 5.57%. In the case of `COc1ccc2oc(C(=O)NCC(Cc3ccccc3)N(C)C)c(C)c2c1` (centres undefined), the “activity change, negative = inhibition” value is 11%.

In the case of `O=C(Nc1cccc(C(F)(F)F)c1)c1cc(Br)cc(Br)c1O`, the “activity change, negative = inhibition” value was 5.07%.

Turning to `CCCC[C@H]1C(=O)N(c2ccccc2)N(c2ccc(O)cc2)C1=O`, the “activity change, negative = inhibition” value was -6.67% [at 20 µM]. The same measure, in the same setting: to `CCOc1ccc(NC(=O)c2c(NC(=O)Cc3ccccc3)sc3c2CCC(C)C3)cc1` (centres undefined) belongs -27.7%; to `CCCc1c2oc(C(=O)O)cc(=O)c2cc2c(=O)cc(C(=O)O)n(CC)c12`, -0.467%; to `CC(O)COc1ccccc1` (centres undefined), -9.16%. Take `CC(=O)c1ccc(S(=O)(=O)NCCC(=O)N2CCN(c3ccccn3)CC2)cc1`: the “activity change, negative = inhibition” value was 0.816%. In the case of `COc1nc(NC2CCCCC2)nc(N2CCCCCC2)n1`, the “activity change, negative = inhibition” value was -4.19%. In the case of `Nc1ccc2nc3c(=O)[nH]c(=S)[nH]c3nc2c1`, the Potency was 3.16 µM (active). For `CN1C(=O)C[C@H](c2ccccc2)C1=O`, the “activity change, negative = inhibition” value was 4.96%. Regarding `CCOC(=O)c1ccc(NC(=O)CCn2cnnn2)cc1`, the “activity change, negative = inhibition” value was -0.58%. Still for that read-out and setting: to `CCOC(=O)c1c(C)oc2nc(C)nc(N3CCN(c4ccc(OC)cc4)CC3)c12` belongs 55.8%; to `C[N+](C)(CCOc1ccccc1)Cc1cccs1` (tested in a mixture with another compound), -10.7%; to `O=C(Nc1ccc(Oc2ccccc2)cc1)C1CCN(S(=O)(=O)c2ccc(Cl)cc2)CC1`, -5.18%. Same read-out and setting: to `NCCCCC(N)C(=O)O` (centres undefined) belongs -2.86%.

Regarding `CC(=O)OC1C([N+]2(C)CCCCC2)C[C@H]2C3CC[C@H]4C[C@H](OC(C)=O)C([N+]5(C)CCCCC5)CC4(C)C3CCC12C` (some centres undefined), the “activity change, negative = inhibition” value was 4.13%. Turning to `Cc1ccc(Cn2c(CNC(=O)Cc3cccc(C)c3)nc3cccnc32)cc1`, the “activity change, negative = inhibition” value was 1.55%.

For `O=c1oc2ccccc2cc1-c1csc(Nc2ccc(O)cc2)n1`, the Potency was 2.82 µM (active). On to `Oc1ccc(Cl)c2c1CCC2`, for which the “activity change, negative = inhibition” value was 2.44%.
